Results reported in PubChem BioAssay.
For some assays here: Results with a measured potency or affinity are listed apart. Active and inactive are the calls of the source. Unless noted, no cut-off is given here; in the data, nearly all actives have IC50 up to about 0.91 µM.

molecular target: Protein kinase 7 (PK7), Plasmodium falciparum 3D7 (PF3D7_0213400) (UniProt Q7YTF7); experiment: inhibition of Plasmodium PK7 catalytic activity – biochemical, TCAMS antimalarial set, Kinase-Glo luminescence (AID 1159587; call rule not given here); conditions: recombinant PfPK7, Kinase-Glo ATP depletion luminescence
Sequence (Q7YTF7 1-343): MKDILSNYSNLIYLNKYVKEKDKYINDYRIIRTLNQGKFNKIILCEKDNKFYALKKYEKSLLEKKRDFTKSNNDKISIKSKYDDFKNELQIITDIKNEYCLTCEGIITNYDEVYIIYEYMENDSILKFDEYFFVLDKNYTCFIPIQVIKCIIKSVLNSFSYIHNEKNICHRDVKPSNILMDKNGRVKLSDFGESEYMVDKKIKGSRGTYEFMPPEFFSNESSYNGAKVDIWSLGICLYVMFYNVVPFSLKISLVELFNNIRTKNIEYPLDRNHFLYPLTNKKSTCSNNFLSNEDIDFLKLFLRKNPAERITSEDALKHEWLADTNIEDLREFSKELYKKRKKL

outcome, inactive:
Cc1cc(-c2cccc(CNCCc3ccc(Cl)cc3)c2)cnc1N, CCCCCCN1CCN(Cc2cccc(NC(=O)c3cccc(OCC)c3)c2)CC1, CCOc1ccc(Br)cc1/C=C/C(=O)Nc1ccc2c(c1)CN(C)CCC2, O=C(CN1CCN(C(=O)c2ccco2)CC1)Nc1ccc(Br)cc1Cl, FC(F)(F)c1ccc2nc(-c3ccc(-c4ccc(CNCC5CCCO5)cc4)cc3)[nH]c2c1 (stereo not given), CC[C@H](NC(=O)c1ccc(NC(=O)OC(C)(C)C)cc1)C(=O)N[C@@H](CO)C(=O)NCCCCc1ccccc1, Cc1cccc(C(=O)Nc2ccnc(N3CCC(N(C)Cc4cccc(O)c4)CC3)c2)c1, CCCSc1nc2c(c(=O)n1CCc1ccccc1)C1(CCCC1)Cc1ccccc1-2, COc1ccc2c(NN=Cc3cccnc3)ccnc2c1, Cc1cc(N[C@@H](CC(C)C)C(=O)NCc2cccc(F)c2)nc(NCC2CCCCC2)n1, CN1CCCN(Cc2ccc(-c3ccc(NC(=O)c4ccc(C#N)cc4)cc3)cc2)CC1, O=C(N[C@@H](CC1CCCCC1)C(=O)NCCN1CCCC1)c1ccc(O)c(-c2ccc(Cl)c(Cl)c2)c1, NC(N)=Nc1nc(-c2ccc(NC(=O)Nc3cccc(-c4csc(N=C(N)N)n4)c3)cc2)cs1, CC(C)COc1ccc(Cl)cc1Cc1ccc(-c2nc3c(cnc4ccccc43)[nH]2)o1, CC1(C)N=C(N)N=C(N)N1OCc1cc(Cl)c(Cl)cc1CON1C(N)=NC(N)=NC1(C)C, CN(C)CCNCc1cccc(-c2cccc(-c3nc4ccccc4[nH]3)c2)c1, CCn1ccc2c(N3CCCS3(=O)=O)cc(C(=O)N[C@@H](Cc3ccccc3)[C@H](O)CNC3CCCCC3)cc21, CCCCCCN1CCN(Cc2cccc(NC(=O)c3cc4ccccc4s3)c2)CC1, N#Cc1ccc2c(c1)CCN(CCC1CCC(NC(=O)c3cc4cccc([N+](=O)[O-])c4[nH]3)CC1)C2 (stereo not given), O=C(Cn1c(CCc2cccc(F)c2F)cc(=O)c2cccnc21)N(CCCn1ccnc1)Cc1ccc(-c2ccc(C(F)(F)F)cc2)cc1, O=C(Nc1cccc(OCCN2CCCC2)c1)Nc1ccc(Cl)c(Cl)c1, Cc1ccc(Nc2nc(C)cc(Nc3cccc(NS(C)(=O)=O)c3)n2)cc1, Cc1cccc2c3c([nH]c12)C1(CCN(Cc2ccccc2)CC1)NC(C(=O)NCc1ccccc1)C3 (stereo not given), OCCn1c(CNCCCNc2nc3ccccc3[nH]2)cc2c(Cl)cc(Cl)cc21, CCOc1ccc2c(NN=Cc3cccc([N+](=O)[O-])c3)cc(C)nc2c1, CCN(CC)CCN(CCCc1ccc(-c2ccc(C(F)(F)F)cc2)cc1)C(=O)Cn1c(CCc2cccc(F)c2F)nc(=O)c2c1CCC2, Cc1cc(C(=O)Nc2nc(-c3ccccn3)nc3ccsc23)no1, CCCN(CCC)CCCNc1ccc(C(=O)Nc2ccc(C)c(F)c2)cc1[N+](=O)[O-], CCN(CC)CCN(Cc1ccc(-c2ccc(C(F)(F)F)cc2)cc1)C(=O)Cn1cc(CCCc2cccc(F)c2F)c(=O)c2ccccc21, O=C(Cc1ccc(NC(=O)c2ccc(O)c(-c3ccc(Cl)c(Cl)c3)c2)cc1)NCCc1ccc(Cl)c(Cl)c1, C=CCO[C@@H]1O[C@H](COC(c2ccccc2)(c2ccccc2)c2ccccc2)[C@@H](OC(C)=O)[C@H](OC(C)=O)[C@H]1NC(C)=O, CCOc1cc(NCCSCc2nc[nH]c2C)nc2ccccc12, Cc1cc(C(=O)Nc2ccc(-c3nc4ccccc4[nH]3)cc2)ccc1[N+](=O)[O-], Cc1ccc(C)c2sc(N(CCCn3ccnc3)C(=O)C=Cc3cccs3)nc12, COc1cc(C=Cc2ccc3ccccc3n2)cc(Br)c1OCC(=O)N(C)C, O=C(Nc1ccc(N2CCCCC2)c(Cl)c1)c1ccc(Br)o1, Cn1cnc(CCNC(=O)c2cccc(-c3cccc(-c4nc5ccc(C(F)(F)F)cc5[nH]4)c3)c2)c1, CC(Cc1ccc(CN(CC(N)=O)Cc2ccc(CC(C)NCCc3cccc(Cl)c3)cc2)cc1)NCCc1cccc(Cl)c1 (stereo not given), CCC1CCCCN1S(=O)(=O)c1ccc(OC)c(N2CCN(C(=O)C(Cl)(Cl)Cl)CC2)c1 (stereo not given), Cc1cc2ncn(-c3ccnc(N4CCN(CCCN5CCCC5)CC4)n3)c2cc1C

molecular target: Calcium-dependent protein kinase 4 (Plasmodium falciparum (isolate 3D7)) (UniProt Q8IBS5); experiment: PfCDPK4 kinase inhibitors, biochemical, TCAMS library (AID 1159588); conditions: recombinant PfCDPK4, Kinase-Glo ATP depletion luminescence
Sequence (Q8IBS5 whole entry, looked up): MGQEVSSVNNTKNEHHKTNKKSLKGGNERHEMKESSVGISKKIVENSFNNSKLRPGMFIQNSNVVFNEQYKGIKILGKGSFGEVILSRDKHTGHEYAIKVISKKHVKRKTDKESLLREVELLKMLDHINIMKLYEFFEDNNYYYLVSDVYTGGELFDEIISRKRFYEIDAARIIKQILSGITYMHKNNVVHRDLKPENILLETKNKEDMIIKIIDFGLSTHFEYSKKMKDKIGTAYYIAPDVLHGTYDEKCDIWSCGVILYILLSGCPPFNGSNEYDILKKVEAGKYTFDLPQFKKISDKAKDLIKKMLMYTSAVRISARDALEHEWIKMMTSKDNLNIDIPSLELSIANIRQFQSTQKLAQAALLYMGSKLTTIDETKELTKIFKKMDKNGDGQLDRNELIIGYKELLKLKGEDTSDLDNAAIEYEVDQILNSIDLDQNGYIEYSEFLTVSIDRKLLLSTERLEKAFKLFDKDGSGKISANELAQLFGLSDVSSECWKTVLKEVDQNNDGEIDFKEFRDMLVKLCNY

outcome, inactive:
Cc1cc(-c2cccc(CNCCc3ccc(Cl)cc3)c2)cnc1N, CCCCCCN1CCN(Cc2cccc(NC(=O)c3cccc(OCC)c3)c2)CC1, CCOc1ccc(Br)cc1/C=C/C(=O)Nc1ccc2c(c1)CN(C)CCC2, O=C(CN1CCN(C(=O)c2ccco2)CC1)Nc1ccc(Br)cc1Cl, FC(F)(F)c1ccc2nc(-c3ccc(-c4ccc(CNCC5CCCO5)cc4)cc3)[nH]c2c1 (stereo not given), CC[C@H](NC(=O)c1ccc(NC(=O)OC(C)(C)C)cc1)C(=O)N[C@@H](CO)C(=O)NCCCCc1ccccc1, Cc1cccc(C(=O)Nc2ccnc(N3CCC(N(C)Cc4cccc(O)c4)CC3)c2)c1, CCCSc1nc2c(c(=O)n1CCc1ccccc1)C1(CCCC1)Cc1ccccc1-2, COc1ccc2c(NN=Cc3cccnc3)ccnc2c1, Cc1cc(N[C@@H](CC(C)C)C(=O)NCc2cccc(F)c2)nc(NCC2CCCCC2)n1, CN1CCCN(Cc2ccc(-c3ccc(NC(=O)c4ccc(C#N)cc4)cc3)cc2)CC1, O=C(N[C@@H](CC1CCCCC1)C(=O)NCCN1CCCC1)c1ccc(O)c(-c2ccc(Cl)c(Cl)c2)c1, NC(N)=Nc1nc(-c2ccc(NC(=O)Nc3cccc(-c4csc(N=C(N)N)n4)c3)cc2)cs1, CC(C)COc1ccc(Cl)cc1Cc1ccc(-c2nc3c(cnc4ccccc43)[nH]2)o1, CC1(C)N=C(N)N=C(N)N1OCc1cc(Cl)c(Cl)cc1CON1C(N)=NC(N)=NC1(C)C, CN(C)CCNCc1cccc(-c2cccc(-c3nc4ccccc4[nH]3)c2)c1, CCn1ccc2c(N3CCCS3(=O)=O)cc(C(=O)N[C@@H](Cc3ccccc3)[C@H](O)CNC3CCCCC3)cc21, CCCCCCN1CCN(Cc2cccc(NC(=O)c3cc4ccccc4s3)c2)CC1, N#Cc1ccc2c(c1)CCN(CCC1CCC(NC(=O)c3cc4cccc([N+](=O)[O-])c4[nH]3)CC1)C2 (stereo not given), O=C(Cn1c(CCc2cccc(F)c2F)cc(=O)c2cccnc21)N(CCCn1ccnc1)Cc1ccc(-c2ccc(C(F)(F)F)cc2)cc1, O=C(Nc1cccc(OCCN2CCCC2)c1)Nc1ccc(Cl)c(Cl)c1, Cc1ccc(Nc2nc(C)cc(Nc3cccc(NS(C)(=O)=O)c3)n2)cc1, Cc1cccc2c3c([nH]c12)C1(CCN(Cc2ccccc2)CC1)NC(C(=O)NCc1ccccc1)C3 (stereo not given), OCCn1c(CNCCCNc2nc3ccccc3[nH]2)cc2c(Cl)cc(Cl)cc21, CCOc1ccc2c(NN=Cc3cccc([N+](=O)[O-])c3)cc(C)nc2c1, CCN(CC)CCN(CCCc1ccc(-c2ccc(C(F)(F)F)cc2)cc1)C(=O)Cn1c(CCc2cccc(F)c2F)nc(=O)c2c1CCC2, Cc1cc(C(=O)Nc2nc(-c3ccccn3)nc3ccsc23)no1, CCCN(CCC)CCCNc1ccc(C(=O)Nc2ccc(C)c(F)c2)cc1[N+](=O)[O-], CCN(CC)CCN(Cc1ccc(-c2ccc(C(F)(F)F)cc2)cc1)C(=O)Cn1cc(CCCc2cccc(F)c2F)c(=O)c2ccccc21, O=C(Cc1ccc(NC(=O)c2ccc(O)c(-c3ccc(Cl)c(Cl)c3)c2)cc1)NCCc1ccc(Cl)c(Cl)c1, C=CCO[C@@H]1O[C@H](COC(c2ccccc2)(c2ccccc2)c2ccccc2)[C@@H](OC(C)=O)[C@H](OC(C)=O)[C@H]1NC(C)=O, CCOc1cc(NCCSCc2nc[nH]c2C)nc2ccccc12, Cc1cc(C(=O)Nc2ccc(-c3nc4ccccc4[nH]3)cc2)ccc1[N+](=O)[O-], Cc1ccc(C)c2sc(N(CCCn3ccnc3)C(=O)C=Cc3cccs3)nc12, COc1cc(C=Cc2ccc3ccccc3n2)cc(Br)c1OCC(=O)N(C)C, O=C(Nc1ccc(N2CCCCC2)c(Cl)c1)c1ccc(Br)o1, Cn1cnc(CCNC(=O)c2cccc(-c3cccc(-c4nc5ccc(C(F)(F)F)cc5[nH]4)c3)c2)c1, CC(Cc1ccc(CN(CC(N)=O)Cc2ccc(CC(C)NCCc3cccc(Cl)c3)cc2)cc1)NCCc1cccc(Cl)c1 (stereo not given), CCC1CCCCN1S(=O)(=O)c1ccc(OC)c(N2CCN(C(=O)C(Cl)(Cl)Cl)CC2)c1 (stereo not given), Cc1cc2ncn(-c3ccnc(N4CCN(CCCN5CCCC5)CC4)n3)c2cc1C
